Active and inactive are the calls of the source. Calls follow the shape of the full dose curve.

The test can be described thus: NSCLC 2 Cell Viability Secondary Assay for qHTS Assay for Epigenetic Modulators. As to conditions: NSCLC 2 viability, MTS absorbance, 4 days. An excerpt: NIH Molecular Libraries Screening Centers Network [MLSCN] NIH Chemical Genomics Center [NCGC] MLSCN Grant: 1 X01 MH079860-01 Assay Provider: Elisabeth D. Martinez, University of Texas SW Medical Center NCGC Assay Overview: This secondary assay characterizes selected actives identified in the qHTS of the Locus Derepression (LDR) assay (PubChem AID 597). The LDR assay detects the derepression of a GFP reporter that is stably integrated in a region of the genome of murine c127i mammary cells that is presumably silenced. Compounds that cause derepression of the locus to express GFP are identified by enumerating GFP positive cells using a laser-scanning microplate cytometer. Selected LDR actives were assayed for killing of NSCLC 2, a patient-derived nonsmall cell lung carcinoma line. Known epigenetic drugs, like histone deacetylase inhibitors, can block cancer cell growth. NSCLC 2 cell viability was measured using Cell Titer 96 AQueous One (Promega), an assay which detects the ability of metabolically active cells to reduce a tetrazolium salt substrate (MTS), into a soluble formazan product that can be measured by colorimetry.
NCGC Assay Protocol Summary NSCLC 2 cells were plated in 96-well flat bottom tissue culture dishes (Corning) and grown overnight at 37 C and 5% CO2, then treated with compounds, incubated 4 days, and assayed for viability using the Cell Titer 96 AQueous One kit (Promega) according to the manufacturer's protocol. Absorbance at 490 nm and 650 nm (reference) was measured by a Spectra Max (Molecular Devices). Data were normalized to the untreated control (100% viability). Each cell line was tested in one or two independent assays, each containing 4 or 8 replicates. For further details, see R.L. Johnson, W. Huang, A. Jadhav, C.P. Austin, J. Inglese, E.D. Martinez, A Quantitative High-Throughput Screen Identifies Potential Epigenetic Modulators of Gene Expression, Analytical Biochemistry (2007), doi: 10.1016/j.ab.2007.12.028
In general terms: qHTS replaces the single test concentration by a dilution series.
On to `O=C(CSc1cccc2cccnc12)N1CCCC1`, for which the call was inactive. The same measure, in the same setting: for `CN1C(=S)SC(c2ccccc2)N(C)C1c1ccccc1` (stereo not drawn) the value was “inactive”. `CC(C)C(=O)NC(c1ccco1)c1ccc2cccnc2c1O` (stereo not drawn): the Potency was 800 nM (active). For the compound `CC(/C=C/C(=O)NO)=C\[C@@H](C)C(=O)c1ccc(N(C)C)cc1`, the Potency was 40 nM (active). On the same count and under the same terms, for `CC(C)C(=O)NC(c1ccc(N(C)C)cc1)c1ccc2cccnc2c1O` (stereo not drawn) the value was 200 nM (active). `O=C(CSc1cccc2cccnc12)NCc1ccccc1`: the compound was classed as inactive. Turning to `CC(C)C(=O)NC(c1ccco1)c1cc([N+](=O)[O-])c2cccnc2c1O` (stereo not drawn), the Potency was 6000 nM (active).

In the case of `O=Nc1ccc(O)c2ncccc12`, the Potency is 1000 nM (active).

The record behind these values is PubChem BioAssay AID1037 (National Center for Advancing Translational Sciences (NCATS), 2008).
